Compound activity deposited in PubChem by National Center for Advancing Translational Sciences (NCATS).
This is a sample that favours compounds with a hit; in the whole collection about 1.8% have one here.
MBNL1-CUG inh = qHTS Assay for Inhibitors of MBNL1-poly(CUG) RNA binding; hit rate 0.036% among 280,000; Potency, µM (titrated, usually from 57.5 µM), for the others: top-dose activity change, negative = inhibition, most hits filed as inhibitors; TR-FRET MBNL1-His/biotin-(CUG)12 binding, 665/545 ratio; active = well fitted inhibition curve with a large enough effect in the signal ratio, with a control signal flat, not every such curve was filed as active; inconclusive = small, poorly fitted or top-dose-only effect, or effect the other way, or a change in a side signal; inactive = no such curve, though single readings can be large or run the other way; the % refers to the signal ratio; note: potency is the fitted concentration of half-maximal effect; % is set by controls: 0 for no effect and ±100 for the full control effect
Target sequence (Q9NR56 whole entry, looked up): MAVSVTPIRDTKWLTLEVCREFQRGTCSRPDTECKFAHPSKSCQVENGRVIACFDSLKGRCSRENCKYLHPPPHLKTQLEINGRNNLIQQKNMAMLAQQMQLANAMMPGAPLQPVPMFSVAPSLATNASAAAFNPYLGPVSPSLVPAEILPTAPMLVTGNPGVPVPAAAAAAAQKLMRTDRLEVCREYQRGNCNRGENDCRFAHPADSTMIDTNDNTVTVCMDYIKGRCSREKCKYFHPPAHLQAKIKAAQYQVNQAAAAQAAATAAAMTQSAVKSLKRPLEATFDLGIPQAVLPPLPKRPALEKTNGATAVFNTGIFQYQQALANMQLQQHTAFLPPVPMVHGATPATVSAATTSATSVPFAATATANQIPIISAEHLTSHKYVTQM
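TR-FRET between His-tagged MBNL1 and biotin-(CUG)12 RNA, detected with Tb anti-His antibody (0.055 ng/ul) and streptavidin-XL665 (5 nM), 60 min at room temperature. Compounds titrated 92 nM to 58 uM; 665/545 nm ratio normalized to buffer and complex controls.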
TCR act = Activators of T cell receptors: qHTS campaign; AID 504894, 2011; 330,000 tested, under 10 active; primary human leukocytes, anti-CD3, IL-2 HTRF, 48 h; Potency, µM (series often up to 9.22 µM), inactives show at the top dose activation of IL-2 secretion, hits mostly activators; note: % of control where 0% means no effect
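Human primary leukocytes + a-CD3 beads + cpd, 48 hr; IL-2 in supernatant by HTRF (ex 320nm / em 665nm). No co-stimulatory signal supplied.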
Mito fusion act = qHTS Assay for Small Molecule Inhibitors of Mitochondrial Division or Activators of Mitochondrial Fusion; S. cerevisiae fusion-defective mutant growth rescue, CellTiterGlo 48 h; hit rate 0.23% among 320,000; AID 485298, 2010; Potency, µM (doses to about 46.1 µM), without a hit: at the top dose growth rescue (activation), usual class: activators; note: potency is the fitted concentration of half-maximal effect; % of control where 0% means no effect; nearly all actives have a fitted effect of over 45% in size
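Luminescent cell viability in 1536-well qHTS format served as the measure of rescued growth in ts fusion-mutant S. cerevisiae cultured on non-fermentable YPEG for 48 hours at 37C.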
AT treatment = qHTS Assay for Identifying a Potential Treatment of Ataxia-Telangiectasia | F2112 A-T fibroblasts, KAP-1 phosphorylation AlphaLISA; neocarzinostatin DNA damage 30 min before lysis | Potency, µM (series often up to 57.5 µM), inactives show at the top dose activation, usual class: activators | hit rate 0.19% among 320,000 | AID 485349, 2010; note: potency is the fitted concentration of half-maximal effect; % of control where 0% means no effect; nearly all actives have a fitted effect of over 45% in size
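hTERT-immortalized A-T patient fibroblasts (F2112), 500 cells/well in OPTI-MEM, 1% FBS, got compounds for 60 min, then NCS for 30 min at 37C. Lysates were then assayed for phospho-KAP-1 by AlphaLISA (anti-pKAP1 donor, anti-KAP1 acceptor beads), 6 hr at 25C.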
ClpP mod = qHTS Assay for Activators of ClpP; hit rate 1.9% among 340,000; purified B. subtilis ClpP, FRET peptide cleavage, 20 min; Potency, µM (top dose mostly 57.5 µM), without a hit: at the highest dose activity change, negative = active; active = well fitted falling curve with a large enough effect; inconclusive = small, poorly fitted or top-dose-only effect; inactive = no such curve, though single readings can be large or run the other way; note: potency is the fitted concentration of half-maximal effect; the source files actives as falling curves though it sought activators and does not explain the sign; nearly all actives have a fitted effect of over 65% in size
Target sequence (P80244 whole entry, looked up): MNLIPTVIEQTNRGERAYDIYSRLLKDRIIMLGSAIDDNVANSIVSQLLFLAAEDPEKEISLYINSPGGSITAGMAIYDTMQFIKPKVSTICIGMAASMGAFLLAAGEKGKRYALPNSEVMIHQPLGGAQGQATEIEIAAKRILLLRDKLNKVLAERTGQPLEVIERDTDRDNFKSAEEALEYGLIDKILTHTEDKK
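ClpP 10 microg/mL final, pH 8 Tris/KCl buffer with BSA, glycerol, Tween-20; compound pinned in; FRET-FV substrate; RT 20 min; Ex320/Em430; ΔFRET vs ADEP 5.8 microM, DMSO, no enzyme.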
Glioma ERSR ind = qHTS for Inducers of the Endoplasmic Reticulum Stress Response (ERSR) in Human Glioma: qHTS. AID 602332, 2012. U87-MG GRP78 promoter luciferase reporter, 16 h. Potency, µM, without a hit: top-dose activation, most hits filed as activators. hit rate 0.02% among 420,000; note: potency is the fitted concentration of half-maximal effect; series mostly up to about 76 µM; % of control where 0% means no effect; nearly all actives have a fitted effect of over 35% in size
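ERSR induction read as luciferase luminescence (Bright-Glo, 10 min at room temperature) in stably transfected human U87-MG glioma cells exposed to compounds for 16 h, using GRP78 as sensor.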
Numbers without * were called inactive; ? = inconclusive; . = not tested or not shown; ! = not confirmed by another sample; [ ] = remark or other dose. Unless noted, calls come from the whole dose curve; as a rule, active = well fitted curve in the direction sought with a large enough effect; inconclusive = small, poorly fitted or top-dose-only effect, or another doubt; inactive = no such curve, though single readings can be large; an effect the other way counts as inactive or inconclusive.

SMILES	MBNL1-CUG inh	TCR act	Mito fusion act	AT treatment	ClpP mod	Glioma ERSR ind
CCCCN(C)CCNC(=O)c1cc2c(-c3cccc(OC)c3)nn(C)c2s1	-10%	-1%	-9%	-6%	.	-7%
O=C(c1ccco1)N1CCN(CC(O)Cn2c3ccccc3c3ccccc32)CC1 (stereo unspecified)	9%	5%	2%	.	28µM*	0%
CCCOc1ccc(C(=O)Nc2ccc(NC(=O)c3ccccc3)c(Br)c2)cc1	.	.	.	.	4%	0%
O=C1c2ccccc2CCC1CNCCc1ccc(O)cc1 (stereo unspecified)	.	.	.	.	.	3%
CSCC[C@H](NC(=O)[C@H](CO)NC(=O)[C@H](Cc1ccc(O)cc1)NC(=O)[C@@H](N)CO)C(=O)N[C@@H](CCC(=O)O)C(=O)N[C@@H](Cc1cnc[nH]1)C(=O)N[C@@H](Cc1ccccc1)C(=O)N[C@@H](CCCNC(=N)N)C(=O)N[C@@H](Cc1c[nH]c2ccccc12)C(=O)NCC(=O)N[C@@H](CCCCN)C(=O)N1CCC[C@H]1C(=O)N[C@H](C(=O)NCC(=O)N[C@@H](CCCCN)C(=O)N[C@@H](CCCCN)C(=O)N[C@@H](CCCNC(=N)N)C(=O)N[C@@H](CCCNC(=N)N)C(=O)N1CCC[C@H]1C(=O)N[C@H](C(=O)N[C@@H](CCCCN)C(=O)N[C@H](C(=O)N[C@@H](Cc1ccc(O)cc1)C(=O)N1CCC[C@H]1C(=O)O)C(C)C)C(C)C)C(C)C	.	.	.	.	.	-1%
COCc1cc(C)nc(N2CCNCC2)c1C#N	2%	2%	1%	.	16µM*	-2%
O=C(NCCc1ccccc1)c1ccc(-c2ccc(F)c(F)c2)c2ccoc12	.	.	.	.	35µM*	4%
O=C(NCc1ccccc1)c1ccc(-c2ccc(F)c(F)c2)c2ccoc12	.	.	.	.	5%	0%
Cn1c(=O)c(-c2ccccc2)nc2ccccc21	?	-1%[46.1 µM]	-3%	4%	25µM*	3%
CCOC(=O)c1nc2nc(-c3cccs3)cc(C(F)(F)F)n2n1	.	-5%[46.1 µM]	7%	-3%	?	-1%
N#Cc1nc(-c2ccco2)oc1N1CCC(Cc2ccccc2)CC1	-8%	-7%	4%	4%	25µM*	4%
CCOC(=O)C1CCN(C(=O)c2cnn3c(C)cc(C)nc23)CC1	0%	-6%	1%	-2%	32µM*	-2%
CC(C)(CO)NC(=O)c1cnn(-c2nccc(-c3ccc4c(c3)OCO4)n2)c1C1CC1	.	.	.	.	.	2%
Oc1ccc(Nc2nc(-c3ccccc3)nc3ccccc23)cc1	1%	-7%	10%	-4%	-5%	-5%
C=C(C)COc1ccc2c(CC)cc(=O)oc2c1C	.	-4%[46.1 µM]	?	8%	13µM*	-3%
COc1ccc(CNC(=O)c2cc3cc4ccc(C)cc4nc3o2)cc1	.	.	.	.	-14%	-1%
COc1ccc(CN2CCCC(n3cc(C(=O)N4CCCCC4)nn3)C2)c(OC)c1OC (stereo unspecified)	.	.	.	.	.	-5%
CC(=O)N(C(C)=O)c1nc(-c2ccccc2)cn1/N=C/c1ccccc1	11%	-3%	3%	-31%	32µM*	-7%
O=c1c2nc(Br)n([C@@H]3O[C@@H]4CO[P@@](O)(=S)O[C@H]4[C@H]3O)c2nc2[nH]c(-c3ccccc3)cn12	.	.	.	.	.	1%
Cc1ccc(C23CC4CC(CC(CN)(C4)C2)C3)cc1	-4%	-3%	3%	1%	-3%	-2%
CCOC(=O)N1CCN(Cc2ccc3c(c2)CN(C(=O)c2cc(-c4ccccc4)on2)CCO3)CC1	.	.	.	.	.	-5%
CC(C)C(NS(C)(=O)=O)c1nnc2n1CCN(Cc1ccc3cccnc3c1)CC2 (stereo unspecified)	.	.	.	.	.	-5%
CNC(=O)c1[nH]nc2c1CCc1cc(OC)ccc1-2	-5%	-5%	-1%	10µM*	.	3%
O=C1OCC(c2ccccc2)=C1c1ccccc1	8%	5%	6%	3%	35µM*	-4%
COCCCNC(=O)CSc1nc(-c2cccc(F)c2)[nH]c1-c1ccccc1	.	.	.	.	28µM*	1%
SMILES	MBNL1-CUG inh	TCR act	Mito fusion act	AT treatment	ClpP mod	Glioma ERSR ind
CN1CCN(c2ncc3ncc(=O)n(CCC#N)c3n2)CC1	.	.	.	.	.	-4%
O=C1/C(=C/N(C(=O)c2ccco2)c2ccc(Cl)cc2)Sc2ccccc21	-7%	-10%[46.1 µM]	15%	-12%	10µM*	-6%
CC(C)(C)NC(=O)Nc1ccc2nccnc2c1	?	-4%	-3%	7%	20µM*	3%
Cc1c(NC(=O)COC(=O)c2cc3c4ccccc4n(C)c3s2)c(=O)n(-c2ccccc2)n1C	-7%	-2%	0%	0%	25µM*	-2%
Cc1ccc(N(C(=O)COc2ccccc2C)S(=O)(=O)c2ccc(Cl)cc2)cc1	.	.	.	.	0.71µM*	-1%
Cn1c(C(=O)NCC2CCCO2)cc2c(=O)[nH]c3ccccc3c21 (stereo unspecified)	-14%	2%[46.1 µM]	2%	-4%	22µM*	4%
Cn1c(/C=N/n2cnnc2)nc2ccccc21	5%	1%	-6%	3%	14µM*	-2%
C=CCN1CCc2cc(O)c(O)cc2[C@H](c2ccccc2)C1	.	.	.	.	.	-4%
CCOC(=O)c1[nH]c2ccc(OC)cc2c1NC(C)=O	?	2%	-5%	19%	25µM*	-3%
Nc1cc(C(=O)OCC(=O)NC(c2ccccc2)c2ccccc2)ccc1Cl	6%	-6%[46.1 µM]	-7%	8%	25µM*	-5%
Cc1cnc(SCc2ccccn2)nc1C1CCCN(C(=O)c2ccc3c(c2)OCCO3)C1 (stereo unspecified)	.	.	.	.	.	-4%
COc1cc2c(cc1NCc1ccc3c(c1)OCO3)oc1ccccc12	?	-2%[46.1 µM]	6%	-1%	25µM*	7%
COc1nnc(-c2ccc(N3CCOCC3)c(NC(=O)C3CCCCC3)c2)c2ccccc12	-8%	5%	2%	-4%	-1%	-4%
Nc1ncnc2oc(-c3ccoc3)c(-c3ccco3)c12	.	.	.	.	4%	-5%
O=C(CC1c2ccccc2Oc2ccccc21)N1CCN(c2ccccn2)CC1	-13%	.	8%	19%	-26%	-2%
COc1cc(C(=O)Nc2ccc(Oc3ncnc4sc(-c5ccccc5)cc34)cc2)cc(OC)c1OC	-5%	-1%[46.1 µM]	-8%	1%	-3%	-1%
Cc1cc(C)nc(-c2cccc3c2OC(CNC(=O)c2ccc(Cn4nc(C)cc4C)cc2)C3)n1 (stereo unspecified)	.	.	.	.	.	-3%
N#Cc1c(NCCO)nc(NCc2ccccc2)c2c1CCN(Cc1ccccc1)C2	14%	-4%	-1%	6%	10µM*	-1%
CCN(CC)S(=O)(=O)c1ccc(C)c(NC(=S)NNC(=O)C2CC2)c1	-10%	-5%[46.1 µM]	0%	.	25µM*	-5%
C[n+]1cccc(Br)c1	.	.	.	.	-1%	-2%
